For seven molecules, Potency and outcome results are on record in PubChem BioAssay (Tox21).

SMILES strings stand for the structures. Inconclusive results are not listed. Activity calls are given as the source filed them. Unless noted, calls come from the whole dose curve; as a rule, active = well fitted curve in the direction sought with a large enough effect in the repeat runs; inconclusive = weak or mixed curves; inactive = no such curve, though single readings can be large; an effect the other way counts as inactive or inconclusive.

Test [1] can be described thus: qHTS assay to identify small molecule antagonists of the estrogen receptor beta (ER-beta) signaling pathway - cell viability counter screen (AID 1259382).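 Note: HEK293T cells carrying ER-beta-UAS-bla reporter stimulated with estradiol; series mostly up to about 92 µM; nearly all actives have a fitted effect of over 55% in size.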 The method in brief:
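Cytotoxicity was measured in the same wells by CellTiter-Glo luminescence after 30 min at room temperature. Cells were ER-beta-bla HEK293T in charcoal-stripped serum, given compound together with 1 nM E2 and incubated 16 h at 37C.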
For orientation: qHTS replaces the single test concentration by a dilution series.

Test [2] concerns the target Estrogen receptor (Homo sapiens) (UniProt P03372). Description: qHTS assay to identify small molecule agonists of the estrogen receptor alpha (ER-alpha) signaling pathway in the presence of an antagonist (AID 1259383; calls by dose curve; note: top concentration of the series differs between compounds; nearly all actives have a fitted effect of over 15% in size). The essentials: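 Agonist-mode confirmation run in the presence of 10.0nM (final) ICI-182,780 antagonist. The reporter was ERE-driven luciferase in VM7Luc4E2 cells, grown in charcoal-stripped serum. Cells were exposed to 15-concentration compound series for 22hr, then ONE-Glo luminescence was read.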

Test [3] in a line: qHTS assay to identify small molecule agonists or antagonists of the thyroid stimulating hormone receptor (TSHR) signaling pathway - wild type cell line counter screen (AID 1259384; calls by dose curve). The method in brief: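 Wild-type Hek293 cells, 800/well, 18 h at 37C, then compound with Ro20-1724 for 30 min RT. cAMP by HTRF (cAMP-d2/anti-cAMP cryptate), 1 h RT, fluorescence read. 15 concentrations, triplicates.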

The target of test [4] is Thyrotropin receptor (Homo sapiens) (UniProt P16473). Description: qHTS assay to identify small molecule antagonists of the thyroid stimulating hormone receptor (TSHR) signaling pathway (AID 1259385; calls by dose curve; note: nearly all actives have a fitted effect of over 20% in size). The essentials: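 TSHR-HEK293 cells (800/well) plated 18 h, then compounds with Ro20-1724 and TSH at 1.5 ng/mL final, 30 min at room temperature. cAMP quantified by HTRF (cAMP-d2/anti-cAMP-cryptate, 1 h); 15 concentrations in triplicate.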
Thyrotropin receptor (Homo sapiens), sequence (P16473 whole entry, looked up): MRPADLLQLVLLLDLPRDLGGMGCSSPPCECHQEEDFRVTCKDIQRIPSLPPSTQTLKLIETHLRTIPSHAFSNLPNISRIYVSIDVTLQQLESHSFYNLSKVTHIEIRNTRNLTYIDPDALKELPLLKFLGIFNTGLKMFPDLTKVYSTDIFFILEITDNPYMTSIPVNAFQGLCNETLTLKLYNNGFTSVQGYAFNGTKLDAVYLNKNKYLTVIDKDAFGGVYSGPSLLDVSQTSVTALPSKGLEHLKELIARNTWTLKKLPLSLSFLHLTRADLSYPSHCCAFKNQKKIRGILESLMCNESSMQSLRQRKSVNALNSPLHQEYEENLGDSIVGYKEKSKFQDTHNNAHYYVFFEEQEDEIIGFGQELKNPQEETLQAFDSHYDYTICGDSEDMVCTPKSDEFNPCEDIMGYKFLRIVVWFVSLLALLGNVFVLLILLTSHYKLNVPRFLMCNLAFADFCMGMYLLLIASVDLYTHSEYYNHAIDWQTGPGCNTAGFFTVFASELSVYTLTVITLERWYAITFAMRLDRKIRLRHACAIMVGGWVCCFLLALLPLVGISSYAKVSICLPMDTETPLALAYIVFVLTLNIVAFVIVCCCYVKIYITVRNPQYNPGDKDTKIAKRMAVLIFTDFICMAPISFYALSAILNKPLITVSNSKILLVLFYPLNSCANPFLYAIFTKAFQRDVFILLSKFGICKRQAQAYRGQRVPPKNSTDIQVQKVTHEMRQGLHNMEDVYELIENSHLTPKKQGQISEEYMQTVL

Test [5] is described as follows: qHTS assay to identify small molecule agonists of the estrogen receptor alpha (ER-alpha) signaling pathway in the presence of an antagonist - cell viability counter screen (AID 1259386). Note: nearly all actives have a fitted effect of over 30% in size. Note: potency is the fitted concentration of half-maximal effect. The method in brief:
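Compounds tested at 15 concentrations for 22 h at 37C alongside 10.0nM (final) ICI-182,780 antagonist, in VM7Luc4E2 cells grown in phenol red-free, charcoal-stripped medium. Viability read by CellTiter-Fluor fluorescence after 1 h reagent incubation.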

Test [6] addresses Progesterone receptor (Homo sapiens) (UniProt P06401). Description: qHTS assay to identify small molecule agonists of the progesterone receptor (PR) signaling pathway (AID 1346784; calls by dose curve; note: nearly all actives have a fitted effect of over 30% in size). The essentials:
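Cells (PR-UAS-bla HEK 293T, GripTite) were plated in assay medium containing 2% charcoal-stripped FBS and incubated 6 hr. Test compounds in DMSO were added for 16 hr at 37C. FRET substrate was then loaded for 2 hr at room temperature before fluorescence reading.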

The target is the same in test [7]. Description: qHTS assay to identify small molecule antagonists of the progesterone receptor (PR) signaling pathway (AID 1346795; active = well fitted inhibition curve with a large enough effect in the signal ratio in the repeat runs, not every such curve was filed as active; the % refers to the signal ratio; note: potency is the fitted concentration of half-maximal effect). The essentials:
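Antagonist mode: compounds tested against 1 nM (final) promegestone stimulation in HEK293T cells expressing PR-UAS-bla reporter, 16 hr at 37C, 5% CO2; beta-lactamase activity detected via B/G FRET substrate after 2 hr at room temperature.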

A short description of test [8]: qHTS assay to identify small molecule antagonists of the progesterone receptor (PR) signaling pathway - cell viability counter screen (AID 1346798). Note: series mostly up to about 92 µM; nearly all actives have a fitted effect of over 50% in size. The essentials: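 Counter screen for cytotoxicity: viability of PR-UAS-bla HEK293T cells was measured with CellTiter-Glo luminescence following 16 hr compound exposure in the presence of R5020.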
Test [9] in a line: qHTS assay to identify small molecule antagonists of the TGF-beta/Smad signaling pathway - cell viability counter screen (AID 1346824). Note: nearly all actives have a fitted effect of over 50% in size. The method in brief: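 SBE-bla HEK 293T cells, incubated overnight, then compound plus 0.25 ng/mL TGF-beta1 (stock added) for 5 hr at 37 C. Viability was read in the same wells by CellTiter-Glo luminescence after 30 min at room temperature.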

Test [10] can be described thus: qHTS assay to identify small molecule agonists of the TGF-beta/Smad signaling pathway - cell viability counter screen (AID 1346829). Note: top concentration of the series differs between compounds; nearly all actives have a fitted effect of over 45% in size. The method in brief:
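Same-well cytotoxicity: CellTiter-Glo added after the 2 hr room-temperature beta-lactamase substrate step, luminescence measured 30 min later; cells had 5 hr of compound at 37 C.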

Test [11] is described as follows: qHTS assay to identify small molecule agonists of the TGF-beta/Smad signaling pathway (AID 1346859; active = well fitted activation curve with a large enough effect in the signal ratio in the repeat runs, not every such curve was filed as active; the % refers to the signal ratio; note: series mostly up to about 77 µM). The essentials:
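Reporter line: HEK 293T with stably integrated SBE-controlled beta-lactamase. Compound exposure lasts 5 hr at 37 C and 5% CO2; substrate loading follows for 2 hr at room temperature, with emission read at 460 and 530 nm.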

A short description of test [12]: Human pregnane X receptor (PXR) small molecule agonists, qHTS cell viability counter screen (AID 1346977). Note: nearly all actives have a fitted effect of over 50% in size. The method in brief: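 Cytotoxicity counter screen run in the same wells as the PXR luciferase assay, using PXR-Luc HepG2 cells in charcoal-stripped serum medium. Viability: CellTiter-Fluor fluorescence after 24hr compound treatment.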
Test [13] can be described thus: Caspase-3/7 induction in HepG2 cells by small molecules, qHTS assay (AID 1346978). Note: nearly all actives have a fitted effect of over 15% in size. The method in brief:
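Wild-type HepG2 cells, 2,000/well, settled 5 hr at 37 C and 5% CO2, then compound-treated for 17 hr; caspase-3/7 activity read by luminescent Caspase-Glo 3/7 after 30 min at room temperature.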

Test [14] is described as follows: Caspase-3/7 induction in CHO-K1 cells by small molecules, qHTS cell viability counter screen (AID 1346979). Note: nearly all actives have a fitted effect of over 35% in size. Note: potency is the fitted concentration of half-maximal effect. The essentials:
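Cytotoxicity counter screen run in parallel with the caspase-3/7 assay: CHO-K1 cells, 16hr compound treatment at 37C, then CellTiter-Fluor for 1hr before fluorescence reading.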

Test [15] is described as follows: Caspase-3/7 induction in CHO-K1 cells by small molecules, qHTS assay (AID 1346980). Note: nearly all actives have a fitted effect of over 15% in size. The method in brief:
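Wild-type CHO-K1 cells exposed to compounds for 17hr at 37 C, 5% CO2. Caspase-3/7 activity then measured by Caspase-Glo 3/7 luminescence after 30min at room temperature.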

Test [16] is described as follows: Caspase-3/7 induction in HepG2 cells by small molecules, qHTS cell viability counter screen (AID 1346981). Note: series mostly up to about 92 µM; nearly all actives have a fitted effect of over 30% in size. The essentials: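 CellTiter-Fluor fluorescence measured viability in the same wells used for Caspase-Glo 3/7. HepG2 (wild type) at 2,000 cells/well were pre-incubated 5 hr, dosed, and given reagent at 16 hr, with 1 hr further at 37C.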
For test [17], the target named is Nuclear receptor subfamily 1 group I member 2 (Homo sapiens) (UniProt O75469). Description: Human pregnane X receptor (PXR) small molecule agonists, qHTS assay (AID 1346982). Note: nearly all actives have a fitted effect of over 35% in size. Note: potency is the fitted concentration of half-maximal effect. The method in brief: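 Agonist mode: luminescence from ONE-Glo after 24 h compound exposure at 37C in HepG2 cells carrying hPXR-responsive CYP3A4 luciferase, plated in charcoal-stripped serum medium 5 h beforehand.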
Nuclear receptor subfamily 1 group I member 2 (Homo sapiens), sequence (O75469 whole entry, looked up): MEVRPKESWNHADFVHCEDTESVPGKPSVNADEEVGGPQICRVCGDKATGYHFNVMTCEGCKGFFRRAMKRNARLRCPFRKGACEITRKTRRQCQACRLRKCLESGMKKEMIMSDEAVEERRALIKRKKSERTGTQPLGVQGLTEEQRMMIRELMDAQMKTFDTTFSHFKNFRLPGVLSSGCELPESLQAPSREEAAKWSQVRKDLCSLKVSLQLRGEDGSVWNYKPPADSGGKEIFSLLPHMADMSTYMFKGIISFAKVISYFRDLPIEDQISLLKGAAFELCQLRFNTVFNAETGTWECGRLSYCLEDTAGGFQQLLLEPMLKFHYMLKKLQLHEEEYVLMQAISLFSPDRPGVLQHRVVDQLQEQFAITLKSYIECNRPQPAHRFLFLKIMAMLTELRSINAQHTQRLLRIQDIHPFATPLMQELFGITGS

The nature of test [18]: qHTS assay to identify small molecule agonists of the progesterone receptor (PR) signaling pathway - cell viability counter screen (AID 1346799; calls by dose curve; note: nearly all actives have a fitted effect of over 45% in size). The essentials:
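Cells (PR-UAS-bla HEK293T) are plated at 3,000/well in 2% charcoal-stripped FBS medium, rested 6 hr, dosed and incubated 16 hr at 37C. CellTiter-Glo is then added and luminescence measured after 30 min at room temperature.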

Test [19] concerns the target Thyrotropin-releasing hormone receptor (Homo sapiens) (UniProt P34981). Description: qHTS assay to identify small molecule antagonists of the thyrotropin-releasing hormone receptor (TRHR) signaling pathway (AID 1346877; active = well fitted inhibition curve with a large enough effect in the repeat runs, not every such curve was filed as active; note: series mostly up to about 51 µM). The essentials:
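Antagonist mode: after a 5 min room-temperature compound exposure, cells were stimulated with 1 nM (final) TRH. Dye-loaded TRHR-HEK293 cells were used, and calcium-dependent fluorescence was followed for 3 min, with 15-point titrations run in triplicate.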

For test [20] the target is unchanged. Description: qHTS assay to identify small molecule agonists of the thyrotropin-releasing hormone receptor (TRHR) signaling pathway (AID 1346891; calls by dose curve;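 note: HEK293 cells expressing TRHR with calcium dye readout; series mostly up to about 58 µM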). The essentials:
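Cells: TRHR-Hek293, seeded and incubated 18 h. Dye loading: 2 h at 37 °C. Compound added from DMSO stock by pin tool. Read-out: kinetic calcium fluorescence over 3 min.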

Progesterone receptor (Homo sapiens), sequence (P06401 whole entry, looked up): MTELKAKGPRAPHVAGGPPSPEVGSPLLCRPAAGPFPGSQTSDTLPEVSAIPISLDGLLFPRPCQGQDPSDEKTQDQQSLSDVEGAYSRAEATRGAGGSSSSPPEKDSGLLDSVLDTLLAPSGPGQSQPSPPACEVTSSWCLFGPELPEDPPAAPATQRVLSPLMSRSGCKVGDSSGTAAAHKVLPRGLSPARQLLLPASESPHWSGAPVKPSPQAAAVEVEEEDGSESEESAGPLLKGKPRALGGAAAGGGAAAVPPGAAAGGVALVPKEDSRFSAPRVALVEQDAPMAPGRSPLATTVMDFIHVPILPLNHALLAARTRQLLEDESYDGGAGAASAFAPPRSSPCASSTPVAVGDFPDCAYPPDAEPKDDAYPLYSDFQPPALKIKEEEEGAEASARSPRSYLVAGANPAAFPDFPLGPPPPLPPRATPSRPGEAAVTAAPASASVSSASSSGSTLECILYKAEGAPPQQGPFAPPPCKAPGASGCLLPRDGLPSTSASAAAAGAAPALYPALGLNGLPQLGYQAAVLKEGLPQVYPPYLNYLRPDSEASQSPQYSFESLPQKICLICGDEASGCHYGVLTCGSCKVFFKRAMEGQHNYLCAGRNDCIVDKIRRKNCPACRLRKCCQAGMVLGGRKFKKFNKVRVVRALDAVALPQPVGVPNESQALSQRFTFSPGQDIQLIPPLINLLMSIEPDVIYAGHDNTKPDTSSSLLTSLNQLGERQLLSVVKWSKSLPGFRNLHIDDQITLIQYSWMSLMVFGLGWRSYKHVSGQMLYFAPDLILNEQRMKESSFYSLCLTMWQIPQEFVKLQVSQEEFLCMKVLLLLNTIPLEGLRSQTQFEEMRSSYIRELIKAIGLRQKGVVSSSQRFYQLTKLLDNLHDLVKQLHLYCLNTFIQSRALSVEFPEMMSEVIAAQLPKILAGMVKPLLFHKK
Estrogen receptor (Homo sapiens), sequence (P03372 whole entry, looked up): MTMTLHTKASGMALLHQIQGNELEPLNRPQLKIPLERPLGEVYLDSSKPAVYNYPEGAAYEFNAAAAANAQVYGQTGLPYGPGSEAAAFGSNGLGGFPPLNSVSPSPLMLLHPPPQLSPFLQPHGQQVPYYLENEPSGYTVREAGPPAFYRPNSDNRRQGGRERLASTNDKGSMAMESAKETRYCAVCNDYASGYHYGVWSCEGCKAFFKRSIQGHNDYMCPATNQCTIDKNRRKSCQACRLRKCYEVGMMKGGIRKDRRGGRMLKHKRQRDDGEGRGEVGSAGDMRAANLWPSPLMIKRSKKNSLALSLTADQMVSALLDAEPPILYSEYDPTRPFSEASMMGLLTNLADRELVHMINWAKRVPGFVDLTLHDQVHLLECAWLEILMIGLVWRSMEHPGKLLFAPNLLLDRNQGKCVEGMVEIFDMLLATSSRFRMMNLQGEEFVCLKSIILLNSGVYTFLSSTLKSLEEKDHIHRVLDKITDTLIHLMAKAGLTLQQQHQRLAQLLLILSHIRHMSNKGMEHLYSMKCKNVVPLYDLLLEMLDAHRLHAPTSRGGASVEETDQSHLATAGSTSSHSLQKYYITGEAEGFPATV
Thyrotropin-releasing hormone receptor (Homo sapiens), sequence (P34981 whole entry, looked up): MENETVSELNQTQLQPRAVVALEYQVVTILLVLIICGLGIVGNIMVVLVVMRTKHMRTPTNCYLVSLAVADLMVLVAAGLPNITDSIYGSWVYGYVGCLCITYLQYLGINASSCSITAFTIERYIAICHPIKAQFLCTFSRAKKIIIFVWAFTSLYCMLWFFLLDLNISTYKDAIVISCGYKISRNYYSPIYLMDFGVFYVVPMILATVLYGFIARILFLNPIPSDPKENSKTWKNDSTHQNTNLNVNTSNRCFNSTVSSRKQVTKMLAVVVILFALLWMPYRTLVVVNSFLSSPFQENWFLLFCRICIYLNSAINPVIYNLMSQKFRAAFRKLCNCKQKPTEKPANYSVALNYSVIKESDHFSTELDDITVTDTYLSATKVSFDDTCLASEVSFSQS

As for `CN1CCN(C)CC1`, the Potency result in [1], in test [2], in test [3], in [4], in test [5] and in test [7] was “inactive” throughout. Also, the Potency result in [8], in test [9], in test [10], in [12], in test [13] and in test [14] was “inactive” each time. Moreover, the Potency result in [15], in test [16] and in [17] was “inactive” throughout. Moreover, the molecule was called inactive in test [6] and in [11].
On to `COc1cc(OC)nc(NC(=O)NS(=O)(=O)Nc2ccccc2C(=O)N(C)C)n1`, for which the Potency entry in test [1], in test [2], in [3], in test [4], in test [5] and in test [7] was “inactive” each time. Moreover, the Potency result in test [18], in test [9], in test [10], in test [19], in test [12] and in test [13] was “inactive” in each case. Besides, the Potency result in [14], in test [15] and in test [16] was “inactive” in each case. Moreover, the molecule was classed as inactive in test [6] and in [11].
`CC1(C)[C@H]2CC[C@]1(C)C(=O)C2`: the Potency result in test [1], in [2], in [3], in test [4], in test [5] and in test [8] was “inactive” throughout. For the same molecule, the Potency result in test [9], in [10], in [19], in test [12], in [13] and in test [15] was “inactive” in each case. Moreover, in [17], the Potency result is “inactive”. Besides, the molecule was classed as inactive in test [6] and in [11].
Turning to `CC(C)C(=O)C(C)C`, the Potency entry in test [1], in test [2], in test [3], in test [4], in test [5] and in [8] was “inactive” throughout. Besides, the Potency entry in test [18], in test [9], in test [10], in test [12], in [13] and in [15] was “inactive” throughout. Moreover, the Potency result in test [16] and in test [17] was “inactive” throughout. Besides, the molecule was classed as inactive in test [6] and in test [11].
For the molecule `Cc1ccc(N=Nc2c(O)ccc3ccccc23)c(C)c1`, the Potency entry in test [1], in [2], in test [3], in test [4], in test [8] and in [18] was “inactive” in each case. Besides, the Potency result in test [9], in test [10], in [19], in test [13] and in test [15] was “inactive” throughout. The Potency in [5] is 7.5 µM (active); in test [14], 7.5 µM (active); in test [17], 0.944 µM (active). Besides, the call in [6] and in test [11] was inactive.
Regarding `Nc1ccc(Oc2cccc(Oc3ccc(N)cc3)c2)cc1`, the Potency entry in test [1], in test [2], in [3], in [4], in test [5] and in test [9] was “inactive” throughout. Besides, the Potency result in [10], in test [19], in test [20], in test [12], in test [13] and in [14] was “inactive” each time. The Potency result in [15] and in [17] was “inactive” each time. Also, the call in test [6] and in test [11] was inactive. Further, in test [7], the Potency was 30.6 µM (active).
Take `CO[Si](OC)(c1ccccc1)c1ccccc1`: the Potency result in [1], in test [2], in test [3], in test [4], in test [5] and in test [18] was “inactive” each time. Moreover, the Potency entry in [9], in test [10], in [19], in test [20], in [12] and in test [13] was “inactive” throughout. Further, the Potency entry in [15] and in [16] was “inactive” throughout. The molecule was classed as inactive in [6] and in [11]. In addition, the Potency in test [17] is 34.4 µM (active).
